Several values for one entry are separate records, joined by “and”; a condition that tells them apart may be missing. Identical values can stand only once. Results filed as inconclusive are left out. Activity calls are given as the source filed them. Unless noted, the call rests on the fitted dose curve; in most records, active means well fitted curve in the direction sought with a large enough effect; inconclusive means small, poorly fitted or top-dose-only effect, or another doubt; inactive means no such curve, though single readings can be large; an effect the other way counts as inactive or inconclusive.
Tests used:
[1] = Cell Viability - BJ (AID 421; calls by dose curve;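 further: potency means the concentration at half of the fitted maximal effect; cells exposed to compound for 40 hours at 37 °C before readout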); conditions: BJ fibroblast viability, qHTS
Outline: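 Luminescent ATP signal (CellTiter-Glo, 20 min at room temperature) served as the read-out of viable BJ cells after 40 hours of compound treatment. Responses were scaled between DMSO and 100 uM tamoxifen, and AC50 values were obtained by Hill modeling.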

[2] = Cell Viability - Jurkat (AID 426;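 active means dose-dependent loss of cell ATP signal giving a full or clear fitted curve, ranked by lower potency value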; further: potency means the concentration at half of the fitted maximal effect); conditions: qHTS
Outline: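 Seed 5000 Jurkat E6-1 cells/well; add compound; incubate 40 hr at 37 °C; add CellTiter-Glo; wait 20 min at room temperature; read luminescence. Fit concentration-response with Hill equation for AC50.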

[3] = Cell Viability - Hek293 (AID 427;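 active means compounds whose dose-response curve shows a full or clear partial loss of cell viability, called from curve shape rather than a numeric limit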;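 further: potency means the concentration at half of the fitted maximal effect; cells exposed to compound for 40 hours at 37 °C before reading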); conditions: qHTS
Outline: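 Luminescent ATP read-out (CellTiter-Glo, 20 min RT) after 40 hr compound exposure at 37 °C in complete medium. Signal normalized to DMSO (basal) and 100 uM tamoxifen (100% inhibition); concentration-response fitted with the standard Hill equation to give AC50.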

[4] = Cell Viability - HepG2 (AID 433; calls by dose curve;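 further: potency means the concentration at half of the fitted maximal effect; potency for ATP loss meaning cytotoxicity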); conditions: qHTS
Outline: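 HepG2 cells, 1500 per well, treated 40 hr at 37 °C in complete medium; viability from intracellular ATP by CellTiter-Glo luminescence. Normalized to DMSO and 100 uM tamoxifen; AC50 from Hill fit of qHTS concentration-response.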

[5] = Cell Viability - SK-N-SH (AID 435; calls by dose curve;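 further: potency means the concentration at half of the fitted maximal effect; compound exposure lasted 40 h at 37 °C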); conditions: SK-N-SH neuroblastoma cell viability qHTS
Outline: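 SK-N-SH neuroblastoma cells (1500/well) treated 40 h at 37 °C in complete medium; viability read as cellular ATP by CellTiter-Glo luminescence. Normalized to DMSO and 100 uM tamoxifen; AC50 from Hill fits of qHTS concentration-response.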

[6] = Cell Viability - Renal Proximal Tubule (AID 545); conditions: renal proximal tubule cells viability; series mostly up to 91.7 µM;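 further: 0% = DMSO only and -100% = 100 µM tamoxifen; nearly all actives have a fitted effect of over 40% in size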
Outline: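 Rat renal proximal tubule primary cells, 1000/well, exposed to compounds for 40 hr at 37 °C in complete medium; cellular ATP read by CellTiter-Glo luminescence. AC50 from concentration-response fitted with standard Hill equation.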

[7] = Cellular Toxicity (caspase-3) HUV-EC-C (AID 656); conditions: HUV-EC-C cells, caspase-3 activation (apoptosis), vehicle = 0, 100 µM tamoxifen = 100%; series mostly up to 92.2 µM;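 further: 0% = DMSO basal and 100% = 100 µM tamoxifen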
Outline: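 HUV-EC-C cells (1000/well) in complete medium, compound-treated 16 h at 37 °C; caspase-3/7 activity read by Caspase-Glo 3/7 luminescence. Normalized to DMSO (basal) and 100 uM tamoxifen (100%); AC50 from Hill-equation concentration-response fits.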

[8] = Cellular Toxicity (caspase-3) SHSY5Y (AID 657); conditions: SH-SY5Y caspase-3 activation, DMSO zero, 10 µM staurosporine = 100%; series mostly up to 91.7 µM
Outline: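 SH-SY5Y human neuroblastoma cells, 1500/well, exposed to compound for 16 hours at 37 °C in complete medium. Caspase-3/7 activity read by Caspase-Glo luminescence after 1 hr at room temperature, normalized to DMSO and 10 uM staurosporine; AC50 from Hill fit.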

[9] = Cellular Toxicity (caspase-3) MRC-5 (AID 659); conditions: MRC-5 cells, luminescence, normalized: DMSO 0%, 10 µM staurosporine 100%; series mostly up to 91.7 µM
Outline: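 MRC-5 human normal lung fibroblasts, 1500 cells/well, treated 16 h at 37 °C in complete medium. Caspase 3/7 measured by Caspase-Glo luminescence after 1 h at room temperature. Normalized to DMSO and 10 uM staurosporine; AC50 from Hill fit.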

[10] = MultiTox-Fluor Cytotoxicity Assay - LYMP1-002 - Live Cells (AID 955); conditions: LYMP1-002 lymphoblastoid live-cell protease fluorescence viability; series mostly up to 46.1 µM; further: on the % scale 0 is the no-effect control and ±100 the full control effect
Outline: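 Cytotoxicity in the human lymphoblastoid line LYMP1-002 is measured as loss of live-cell protease activity after 16 h treatment in complete culture medium. AC50 is derived from Hill-equation fits of qHTS concentration-response data.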

[11] = Cell Viability - LYMP1-003 - Assay at 24 hr (AID 963); conditions: LYMP1-003 lymphoblastoid cell viability; series mostly up to 92.2 µM;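 further: plate controls were DMSO only for no effect and tetraoctylammonium bromide positive control for full effect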
Outline: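 Acute toxicity in LYMP1-003 lymphoblastoid cells: 24 hr compound treatment at 37 C, ATP measured with CellTiter-Glo after 30 min at room temperature. AC50 derived by fitting the Hill equation to qHTS titrations.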

[12] = Cell Viability - LYMP2-009 (AID 968); conditions: LYMP2-009 lymphoblastoid cell viability; series mostly up to 92.2 µM;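 further: 0% = DMSO alone and the full-kill end = tetraoctylammonium bromide at 92 µM; nearly all actives have a fitted effect of over 55% in size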
[13] = Cell Viability - LYMP2-017 (AID 972); conditions: LYMP2-017 lymphoblastoid cell viability; series mostly up to 92.2 µM;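 further: cells exposed to compound for 24 hours at 37 °C; on the % scale 0 is the no-effect control and ±100 the full control effect; nearly all actives have a fitted effect of over 55% in size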
Outline: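 Steps: plate 2500 lymphoblastoid cells per well; incubate 5 hr at 37 C; add compound across a concentration series and incubate 24 hr at 37 C; add CellTiter-Glo and read luminescence after 30 min at room temperature; fit Hill curves for AC50.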

[14] = Cell Viability - LYMP2-025 (AID 976); conditions: LYMP2-025 lymphoblastoid cell viability; series mostly up to 92.2 µM;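 further: plate controls were DMSO only for no effect and tetraoctylammonium bromide control for full effect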
Outline: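 In qHTS format, LYMP2-025 lymphoblastoid cells in complete culture medium received compound for 24 hr; ATP-based CellTiter-Glo signal gave viability, with AC50 derived by Hill equation.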

[15] = Cell Viability - LYMP2-016 (AID 984); conditions: LYMP2-016 lymphoblastoid cell viability, qHTS; series mostly up to 92.2 µM;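 further: cells exposed to compound for 24 hours at 37 °C; on the % scale 0 is the no-effect control and ±100 the full control effect; nearly all actives have a fitted effect of over 55% in size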
Outline: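 Human lymphoblastoid LYMP2-016 cells, 2500 per well, treated with compounds for 24 h at 37 C. Viability read as intracellular ATP by CellTiter-Glo luminescence after 30 min at room temperature; AC50 from Hill fits of concentration-response.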

[16] = Cell Viability - LYMP2-024 (AID 988); conditions: LYMP2-024 lymphoblastoid cell viability; series mostly up to 92.2 µM;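 further: plate controls were DMSO only for no effect and 92 µM tetraoctylammonium bromide for full effect; nearly all actives have a fitted effect of over 60% in size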
Outline: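 Acute toxicity is measured as concentration-dependent loss of intracellular ATP in a human lymphoblastoid line treated 24 hours at 37 C. Luciferase luminescence quantifies ATP; AC50 values come from standard Hill-equation modelling.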

[17] = qHTS Assay for Identification of Small Molecule Inducers of Hypoxia Response (AID 2120; active means well fitted curve in the direction sought with a large enough effect in the signal ratio, with a control signal flat, not every such curve was filed as active; the % refers to the signal ratio; further: 0% is about no effect); conditions: hypoxia response reporter cells, beta-lactamase ratio readout; series mostly up to 104 µM
Outline: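 Induction of beta-lactamase reporter activity was measured in CellSensor HRE-bla ME-180 cells after 17 h compound treatment at 37 degrees C, using CCF4 substrate and the 460nm/530nm emission ratio to derive AC50 values.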

[18] = qHTS assay for small molecule agonists of retinoid X receptor alpha signaling (AID 588544); conditions: HEK293T RXRa-UAS-bla, beta-lactamase reporter, 18 h; 530 nm emission
[19] = biological target: Peroxisome proliferator-activated receptor alpha (Homo sapiens) (UniProt Q07869); test: qHTS assay for small molecule agonists of the peroxisome proliferator-activated receptor alpha (PPARalpha) signaling pathway (AID 651778); conditions: PathHunter PPARalpha complementation, chemiluminescence, 6 h; stronger effect = higher value; further: % of control where 0% means no effect
Chain of Peroxisome proliferator-activated receptor alpha (Homo sapiens) (Q07869 whole entry, looked up, the tested form may be a part): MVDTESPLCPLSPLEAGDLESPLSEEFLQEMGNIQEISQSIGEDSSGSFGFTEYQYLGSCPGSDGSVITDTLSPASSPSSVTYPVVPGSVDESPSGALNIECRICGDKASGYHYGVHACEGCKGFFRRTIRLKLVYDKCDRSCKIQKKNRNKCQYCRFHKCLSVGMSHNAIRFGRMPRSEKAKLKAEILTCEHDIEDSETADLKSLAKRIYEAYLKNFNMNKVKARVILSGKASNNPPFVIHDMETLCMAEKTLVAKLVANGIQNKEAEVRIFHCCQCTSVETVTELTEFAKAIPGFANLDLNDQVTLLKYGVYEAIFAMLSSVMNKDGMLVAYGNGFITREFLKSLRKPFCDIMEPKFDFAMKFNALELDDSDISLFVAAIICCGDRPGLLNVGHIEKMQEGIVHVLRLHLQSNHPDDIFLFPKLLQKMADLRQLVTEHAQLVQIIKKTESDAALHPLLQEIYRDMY
Outline: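 Enzyme-fragment complementation assay in which ligand-bound PPARalpha translocates and forms an active enzyme that generates chemiluminescence. Cells were plated overnight, exposed to compound for 6 hr at 37 C, and then given detection reagent for 60 min at room temperature.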

[20] = qHTS assay for small molecule agonists of the antioxidant response element (ARE) signaling pathway measured by Nrf2-dependant transcriptional activity - cell viability counter screen (AID 720653; active means well fitted curve in the direction sought with a large enough effect in the repeat runs; an effect the other way counts as inactive or inconclusive; further: on the % scale 0 is the no-effect control and ±100 the full control effect); conditions: ARE-bla HepG2 viability, CellTiter-Glo ATP luminescence, 16 h; stronger effect = lower value
Outline: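 ARE-bla HepG2 cells treated with compounds for 16 h at 37C; this counter screen measures viability as intracellular ATP by CellTiter-Glo luminescence after 30 min at room temperature.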

Cc1ccccc1[N+](=O)[O-]
inactive: Potency [1] > 92 µM | Potency [2] > 92 µM | Potency [3] > 92 µM | Potency [4] > 92 µM | Potency [5] > 92 µM | outcome [6] | outcome [7] | outcome [8] | outcome [9] | outcome [10] | outcome [11] | Potency [12] | Potency [13] | Potency [14] | Potency [15] | Potency [16] | Potency [17] | max response [19] 2.03% | max response [20] 11.5%
-2.95%: max response [18]

C=CC=O
inactive: Potency [1] > 92 µM | Potency [2] > 92 µM | Potency [3] > 92 µM | Potency [4] > 92 µM | Potency [5] > 92 µM | outcome [6] | outcome [7] | outcome [8] | outcome [9] | outcome [10] | outcome [11] | Potency [12] | Potency [13] | Potency [14] | Potency [15] | Potency [17] | max response [19] -5.14% | max response [20] 9.03%
-0.594%: max response [18]

CCC[N+](=O)[O-]
-16.6%: max response [18]
inactive: Potency [1] > 92 µM | Potency [2] > 92 µM | Potency [3] > 92 µM | Potency [4] > 92 µM | Potency [5] > 92 µM | outcome [6] | outcome [7] | outcome [8] | outcome [9] | outcome [10] | outcome [11] | Potency [12] | Potency [13] | Potency [14] | Potency [15] | Potency [16] | Potency [17] | max response [19] -0.431% | max response [20] -3.7%

Cc1ccc(N)cc1C
inactive: Potency [1] > 92 µM | Potency [2] > 92 µM | Potency [3] > 92 µM | Potency [4] > 92 µM | Potency [5] > 92 µM | outcome [6] | outcome [7] | outcome [8] | outcome [9] | outcome [10] | outcome [11] | Potency [12] | Potency [13] | Potency [14] | Potency [15] | Potency [16] | Potency [17] | max response [19] -0.229% | max response [20] -7.17%
-0.563%: max response [18]

COc1c(C(C)(C)C)cc([N+](=O)[O-])c(C)c1[N+](=O)[O-]
inactive: Potency [1] > 92 µM | Potency [2] > 92 µM | Potency [3] > 92 µM | Potency [4] > 92 µM | Potency [5] > 92 µM | outcome [6] | outcome [7] | outcome [8] | outcome [9] | outcome [10] | outcome [11] | Potency [12] | Potency [13] | Potency [14] | Potency [15] | Potency [16] | Potency [17] | max response [19] 1.79% | max response [20] 4.77%
-3.49%: max response [18]

O=C(Cl)OCc1ccccc1
inactive: Potency [1] > 92 µM | Potency [2] > 92 µM | Potency [3] > 92 µM | Potency [4] > 92 µM | Potency [5] > 92 µM | outcome [6] | outcome [7] | outcome [8] | outcome [9] | outcome [10] | outcome [11] | Potency [12] | Potency [13] | Potency [14] | Potency [15] | Potency [16] | Potency [17] | max response [19] 0.201% | max response [20] 6.86%
-1.31%: max response [18]

Clc1cc(Cl)c(Cl)c(Cl)c1
inactive: Potency [1] > 92 µM | Potency [2] > 92 µM | Potency [3] > 92 µM | Potency [4] > 92 µM | Potency [5] > 92 µM | outcome [6] | outcome [7] | outcome [8] | outcome [9] | outcome [10] | outcome [11] | Potency [12] | Potency [13] | Potency [14] | Potency [15] | Potency [16] | Potency [17] | max response [19] -0.217% | max response [20] -5.74%
0.707%: max response [18]

N#CCBr
inactive: Potency [1] > 92 µM | Potency [2] > 92 µM | Potency [3] > 92 µM | Potency [4] > 92 µM | Potency [5] > 92 µM | outcome [6] | outcome [7] | outcome [8] | outcome [9] | outcome [10] | outcome [11] | Potency [12] | Potency [13] | Potency [14] | Potency [15] | Potency [16] | Potency [17] | max response [19] -0.274% | max response [20] -10.6%
-6.36%: max response [18]

CC(C)(C)c1ccccc1O
-1.25% and -13.7%: max response [18]
inactive: Potency [1] > 92 µM | Potency [2] > 92 µM | Potency [3] > 92 µM | Potency [4] > 92 µM | Potency [5] > 92 µM | outcome [6] | outcome [7] | outcome [8] | outcome [9] | outcome [10] | outcome [11] | Potency [12] | Potency [13] | Potency [14] | Potency [15] | Potency [16] | Potency [17] | max response [19] -7.23% and -1.41% | max response [20] -8.15% and -10.7%

Cc1coc2c1CCC(C)C2 (centres undefined)
-8.64%: max response [18]
inactive: Potency [1] > 92 µM | Potency [2] > 92 µM | Potency [3] > 92 µM | Potency [4] > 92 µM | Potency [5] > 92 µM | outcome [6] | outcome [7] | outcome [8] | outcome [9] | outcome [10] | outcome [11] | Potency [12] | Potency [13] | Potency [14] | Potency [15] | Potency [16] | Potency [17] | max response [19] 9.95% | max response [20] -1.7%

ClC(Cl)C(Cl)Cl
inactive: Potency [1] > 92 µM | Potency [2] > 92 µM | Potency [3] > 92 µM | Potency [4] > 92 µM | Potency [5] > 92 µM | outcome [6] | outcome [7] | outcome [8] | outcome [9] | outcome [10] | outcome [11] | Potency [12] | Potency [13] | Potency [14] | Potency [15] | Potency [16] | Potency [17] | max response [19] -3.31% | max response [20] -4.41%
-4.19%: max response [18]
